# HT1080NT lethal: qHTS for induction of synthetic lethality in tumor cells producing 2HG: qHTS for the HT-1080-NT fibrosarcoma cell line; Potency, µM (series often up to 46.1 µM), without a hit: top-dose activity, negative = less viability, usual class: cytotoxic; HT-1080-NT fibrosarcoma viability, CellTiter-Glo ATP luminescence, 48 h; 360,000 compounds, 1.6% hits;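 also: NT is the 2HG producing partner of a matched IDH1 knockdown line; 0% = DMSO-treated cells and -100% = media-only wells without cells; nearly all actives have a fitted effect of over 55% in size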
#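 Viability by CellTiter-Glo luminescence after 48 h compound exposure at 37C of HT-1080-NT cells (750/well, RPMI, 5% FBS). % activity scaled between DMSO wells and medium-only wells, then curve-fitted and categorized by curve class.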
# HepG2 tox: qHTS for Inhibitors of TGF-b: Cytotox Counterscreen | HepG2 CAGA-GFP viability, ATP luminescence, 18 h | Potency, µM (highest dose often 46.1 µM), for inactives: at the highest dose activity change, negative = cytotoxicity, hits mostly cytotoxic | 410,000 compounds, 0.76% hits | AID 588856, 2011
#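 CellTiter-Glo luminescence gave cytotoxicity after 18 hours at 37 degrees C. The cells were HepG2 CAGA-GFP in 1% FBS DMEM, stimulated with 500 pg/mL TGF-beta after compound addition. %Activity was normalised to no-cell wells (complete cell-killing) and DMSO (no toxicity), and curves were fitted and classified.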
# HT1080 IDH1KD tx: qHTS for induction of synthetic lethality in tumor cells producing 2HG: qHTS for the HT-1080-IDH1KD cell line | 360,000 compounds, 2% hits | Potency, µM (highest dose often 46.1 µM), inactives show at the top dose activity, negative = toxicity, most hits filed as cytotoxic | HT-1080 IDH1 knockdown viability, ATP luminescence, 48 h;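 also: 0% = DMSO wells and -100% = cell-free medium wells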
#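 HT-1080-IDH1KD cells (IDH1 knocked down), 750/well in RPMI with 5% FBS, treated with compound 48 h at 37 degrees C. Viability by CellTiter-Glo luminescence, normalised to DMSO and no-cell wells; concentration-response curves classed.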
# TDP1 cell CPT: qHTS for Inhibitors of human tyrosyl-DNA phosphodiesterase 1 (TDP1): qHTS in cells in presence of CPT; 420,000 compounds, 12% hits; chicken DT40 Tdp1-/-;hTDP1 cells + 20 nM CPT, ATP luminescence, 48 h; Potency, µM (doses to about 46.2 µM), without a hit: top-dose activity change, negative = growth inhibition, actives largely listed as inhibitors; AID 686979, 2013; also: % is scaled to controls: 0 for no effect and ±100 for the full control effect; nearly all actives have a fitted effect of over 55% in size
#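 Cell growth measured by CellTiter-Glo luminescence after a minimum 48 h, 37 C compound exposure with 20 nM CPT in Tdp1-knockout DT40 cells stably expressing hTDP1, seeded 400/well; qHTS titration format.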
# TDP1 cell noCPT: qHTS for Inhibitors of human tyrosyl-DNA phosphodiesterase 1 (TDP1): qHTS in cells in absence of CPT. AID 686978, 2013. Potency, µM (titrated, usually from 46.2 µM), inactives show at the top dose activity change, negative = growth inhibition, actives largely listed as inhibitors. 420,000 compounds, 15% hits. DT40 Tdp1-/- hTDP1 cells, no CPT, ATP luminescence, 48 h; also: % is scaled to controls: 0 for no effect and ±100 for the full control effect; nearly all actives have a fitted effect of over 55% in size
#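 Camptothecin absent (DMSO only). Human TDP1-complemented DT40 knockout cells, 400 cells/well, 37 °C for minimum 48 hr; ATP measured via CellTiter-Glo, 30 min dark incubation, luminescence.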
# TGFb SMAD3 inh: qHTS for Inhibitors of TGF-b | AID 588855, 2011 | HepG2 CAGA-GFP TGF-b/SMAD3 reporter, GFP fluorescence, 18 h; TGF-beta stimulated, 500 pg/mL final | 410,000 compounds, 1.2% hits | Potency, µM (top dose mostly 46.1 µM), for inactives: top-dose activity, negative = inhibition, most hits filed as inhibitors; also: % is scaled to controls: 0 for no effect and ±100 for the full control effect; nearly all actives have a fitted effect of over 65% in size
#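 Per well, imaged GFP fluorescence of HEPG2 CAGA-GFP cells gives the signal; cells get compound, then TGF-beta (500 pg/mL final), 18 h at 37 degrees C; %Activity versus -TGF-beta and +DMSO controls.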
# Numbers without * were called inactive; u = inconclusive; x = no result shown. In the library only some 17% were active in any assay of this set; here they are far more common. Calls follow the shape of the dose curve; as a rule, active = well fitted curve in the direction sought with a large enough effect; inconclusive = small, poorly fitted or top-dose-only effect, or another doubt; inactive = no such curve, though single readings can be large; an effect the other way counts as inactive or inconclusive. Potency is read from the fitted curve at half-maximal effect.
SMILES,HT1080NT lethal,HepG2 tox,HT1080 IDH1KD tx,TDP1 cell CPT,TDP1 cell noCPT,TGFb SMAD3 inh
O=C(NC1CCCC1)c1cc(-c2ccc(Cl)cc2Cl)on1,10%,17%,8%,3%,-22%,-3%
CNC(=S)N1N=C(c2ccc(C)cc2)CC1c1ccc(Cl)cc1 (configuration not stated),3%,-23%,2%,13µM*,10µM*,-7%
O=C(NC1CCN(Cc2ccccc2)CC1)C1CCCN(c2nnc(-n3cccc3)s2)C1 (configuration not stated),-9%,-18%,-1%,u,u,-8%
O=c1c(-c2ccccc2)nnc2sc(COc3ccc(Br)cc3)nn12,18%,-79%,4%,-6%,-14%,9%
Cc1nc(N2CCN(Cc3ccc(Cl)cc3)CC2)c2oc3ccccc3c2n1,-24%,-9%,u,23µM*,16µM*,-14%
CCNc1ncc2nc(-c3ccc(F)cc3)c(=O)n(C)c2n1,x,x,x,u,-24%,x
CC1(C)O[C@@H]2C[C@H]3[C@@H]4CCC5=CC(=O)C=C[C@]5(C)[C@@]4(F)[C@@H](O)C[C@]3(C)[C@]2(C(=O)CO)O1,u,0%,u,u,-14%,1%
C#CC(=O)N(c1cc(OC)ccc1OC)C(C(=O)NC1CCCC1)c1cccs1 (configuration not stated),0.073µM*,-83%,0.73µM*,2.3µM*,2.1µM*,u
CC(C)c1ccc(NC2CCCN(C(=O)c3n[nH]c4c3CCC4)C2)cc1 (configuration not stated),2%,-4%,-29%,18µM*,u,-2%
CCC(C(=O)NCCc1ccc(SC)cc1)n1nc(C)c2c(C)n(-c3ccc(C)cc3)nc2c1=O (configuration not stated),x,-33%,x,13µM*,16µM*,u
Cc1ccccc1C1c2[nH]c3ccccc3c2CCN1CCCn1cccn1 (configuration not stated),0%,-8%,-13%,u,13µM*,-9%
CCOc1ccccc1NC(=O)C(OC(=O)c1cc(C)oc1C)c1ccccc1 (configuration not stated),-8%,9%,-11%,u,18µM*,-31%
Cc1nn(-c2ccc3nnc(C)n3n2)c(C)c1CCC(=O)Nc1ccc(OC(F)(F)F)cc1,x,-16%,x,12µM*,23µM*,-2%
CCCN1C(=O)c2ccccc2CC1(C)C(=O)NC1CCCCC1 (configuration not stated),x,5%,x,-23%,-24%,x
CCSc1nnc(CNC(=O)C23CC4CC(CC(C4)C2)C3)n1Cc1ccccc1,-1%,-10%,-6%,u,u,-38%
O=C(NCCc1c[nH]c2ccccc12)c1cc(S(=O)(=O)N2CCCCC2)ccc1N1CCOCC1,-10%,-18%,-7%,u,13µM*,10%
Cc1ccc(C)c(S(=O)(=O)NCc2ccncc2)c1,-12%,0%,u,u,21µM*,2%
N#CC(OC(=O)c1ccccc1)c1cccc([N+](=O)[O-])c1 (configuration not stated),-2%,-1%,4%,4%,-12%,17%
CC(=O)/C=C1/C(=O)Nc2ccccc21,u,-109%,u,6.5µM*,3.7µM*,u
CC1CC=CC2C1C(=O)N(Cc1ccccc1)C2c1ccc2ccccc2c1 (configuration not stated),x,-75%,x,x,x,11µM*
Cc1cccc(-c2noc(CCCC(=O)NCc3ccco3)n2)c1,x,-12%,x,15µM*,16µM*,-9%
O=C(CN1C2CCCC1CC(NC(=O)C1CCCCC1)C2)Nc1ccccc1 (configuration not stated),-16%,14%,0%,15µM*,u,14%
Cc1ccc(-c2ccccc2[C@@H]2C[C@H]3CN(C)C(=O)[C@]34CCCN24)o1,4%,0%,-5%,13%,0%,12%
Cc1ccc(N=Cc2nc(-c3ccc(C)cc3)oc2O)cc1,-1%,-15%,-7%,-21%,-9%,-3%
CC(C)CCNC(=O)Nc1cc(C(=O)NCc2cccc(F)c2)ccc1N1CCCC1,x,-22%,x,-24%,u,-16%
SMILES,HT1080NT lethal,HepG2 tox,HT1080 IDH1KD tx,TDP1 cell CPT,TDP1 cell noCPT,TGFb SMAD3 inh
O=C(Nc1nc2ccccc2s1)c1cc(-c2ccco2)nc2ccccc12,u,-13%,u,18µM*,18µM*,-1%
CCOC(=O)C1=C(C)N(C)C(=O)NC1c1c(O)ccc2ccccc12 (configuration not stated),-19%,6%,-7%,u,u,21%
CCCS(=O)(=O)c1c(S(=O)(=O)CCC)c2cc(CC)ccn2c1C(=O)c1ccc(OC)cc1,x,9%,x,u,u,-1%
Cc1ccc(SCc2nc3ccccc3n2CC(=O)Nc2ccccc2)cc1,-7%,-28%,u,u,u,u
CCOc1ccc(CCNC(=O)CN2C(=O)NC3(CCCCC3)C2=O)cc1OCC,6%,5%,6%,-14%,12%,5%
COc1ccccc1NC(=O)C1=C(C)Nc2nnnn2C1c1cc(Br)c(O)c(OC)c1 (configuration not stated),x,-12%,x,5%,1%,-1%
O=C(CSc1nnc(-c2ccccc2F)n1C1CC1)N1CCCC1,0%,-9%,-2%,-3%,-4%,-3%
CCOc1ccc(Nc2ccnc3cc(Cl)ccc23)cc1,u,-25%,u,u,u,-16%
Cc1ccc(NS(=O)(=O)c2cc3c4c(c2)CC(=O)N4CCC3)cc1C,-8%,5%,-1%,13µM*,-5%,6%
Cc1ccc(C)c(N2CCN(c3nc4ccccc4c4nc(CCn5nc(C)cc5C)nn34)CC2)c1,x,2%,x,-24%,-1%,-3%
CCOC(=O)Nc1ccc2c(c1)C(=NNC(=S)NC)c1ccccc1-2,-29%,-23%,u,4.6µM*,3.3µM*,u
Cc1cc2c(cc(C(=O)OCC(=O)NCc3cccs3)n2C(C)C)o1,1µM*,-13%,u,0.82µM*,0.73µM*,u
CC(C)C(NC(=O)c1ccc(C(C)(C)C)cc1)C(=O)NCC(c1ccccc1)N(C)C (configuration not stated),24%,-26%,-4%,u,21µM*,u
Cc1ccc(-c2nn(-c3ccccc3)cc2/C=N/NC(=O)c2ccncc2)o1,-26%,-7%,u,u,23µM*,5%
O=C(NNC(=O)c1cc2cc3ccccc3nc2s1)c1cccc(C(F)(F)F)c1,4%,-7%,12%,-22%,-17%,17%

# Screens as filed in PubChem BioAssay.
